MITF TRPM1 HTS: increases MITF-driven TRPM1 promoter luciferase signal; activation, % at 12.5 µM; SK-MEL-5 TRPM1-promoter luciferase, 24 h; % of positive control, neutral wells = 0; 0.75% of 300,000 active;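 active = mean activation of at least 80% with every replicate also reaching 80%; inconclusive = mean reaches 80% but some replicate falls short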
PfHsp90 set2: growth inhibition of yeast expressing Plasmodium Hsp90; S. cerevisiae expressing PfHsp90, BacTiter-Glo ATP, 48 h; yeast lacking PDR1 and PDR3 efflux regulators; inhibition, % at 9.4 µM; 0.32% of 310,000 active; AID 504621;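 active = every replicate shows inhibition above about 80%, whatever the replicate mean, limit read from the data; inconclusive = mean inhibition reaches the set limit but some replicate falls short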
Wnt act: activators of Wnt/beta-catenin signaling | Wnt/beta-catenin reporter cell assay, activator, plate reader | AID 743398 | activation, % at 9.35 µM | 1.2% of 300,000 active; in the data active = activation above about 30%, passing the limit was not always enough; inconclusive = no clear call, values can overlap the other calls
TRPM1 prom inh: reduces MITF-dependent TRPM1 promoter luciferase signal; 0.83% of 330,000 active; AID 488899; SK-MEL-5 TRPM1 promoter luciferase, 24 h; inhibition, % at 12.5 µM;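 active = mean inhibition across replicates of 60% or more, whatever share of single replicates reaches that level; inconclusive = some that reach 60%, reason not given; inactive = mean inhibition across replicates below 60%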
NSD2 inh: NSD2 (human) methyltransferase inhibition; NSD2 peptide methylation, AlphaScreen, 120 min; inhibition, % at 12.5 µM; 0.54% of 310,000 active; AID 743445; in the data active = inhibition above about 50%
Glyco luc inh: N-linked glycosylation inhibition. D54 ERlucT glycosylation luciferase reporter, 24 h; percent of 100 nM tunicamycin response. reporter increase, % at 12.5 µM. 0.23% of 360,000 active;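 active = mean luciferase reporter signal, scaled so untreated is 0 and the glycosylation-blocking control 100, at or above a set limit in every replicate; inconclusive = mean reaches the limit but not every replicate does; inactive = mean below the limit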;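 also: luciferase carries N-glycosylation sites so blocking glycosylation raises the light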
A number is an active result; - = inactive; ? = inconclusive; . = no result given; ! = not confirmed by another sample. Rows were chosen to be rich in hits. Some 2.9% of all compounds tested hit in one or more screens of this group.

SMILES | MITF TRPM1 HTS | PfHsp90 set2 | Wnt act | TRPM1 prom inh | NSD2 inh | Glyco luc inh
COC(/C=C/Nc1ccc(C)c(C)c1)=C(C#N)C#N | - | - | - | - | - | -
CCOc1ccc(S(=O)(=O)/N=C(/Nc2ccc(OC)cc2)c2ccccc2)cc1 | - | - | - | - | - | -
Cc1ccc(-c2c(C)sc(=NC(=O)c3ccco3)n2C)cc1 | 100.2 | - | . | - | - | -
Nc1ccn([C@@H]2O[C@H](C(=O)N[C@H](Cc3ccccc3)C(=O)N3CCN(C(=O)N4CCCCC4)CC3)[C@@H](O)[C@H]2O)c(=O)n1 | . | . | - | . | - | .
CC(=O)N(C)c1cc([N+](=O)[O-])ccc1OCc1ccccc1 | - | - | - | - | - | -
Cc1nn(-c2ccccc2)c(C)c1-c1cc(C(=O)N/N=C/c2ccc(O)cc2)[nH]n1 | - | - | - | - | - | -
CS(=O)(=O)c1ccc(C(=O)OCC(=O)NCc2cccs2)cc1[N+](=O)[O-] | - | - | - | 85 | - | -
Cc1cccc(N2CCN(S(=O)(=O)c3ccc(-c4ccc(=O)[nH]n4)o3)CC2)c1C | - | - | - | - | - | 40
CC(C)CNC(=O)COc1cccc(C(=O)NCc2ccccc2)c1 | - | - | - | - | - | -
FC(F)(F)c1cccc(N2CCN(C3=Nc4ccccc4Sc4ccccc43)CC2)c1 | . | . | . | . | - | .
O=C(c1ccc(F)cc1)N1CCC(c2ccccc2)C1 (stereo unspecified) | . | - | 34 | - | - | -
O=Nc1c(O)c2ccccc2c2ccccc12 | - | 111 | - | 97 | . | -
COc1ccc(C(=O)c2c[nH]c(C(=O)NCCCn3ccnc3)c2)cc1 | - | . | 39.7 | - | . | -
CN(C)c1ccc(CNC(=O)C2Cc3c(-c4cccc(C(N)=O)c4)ccnc3O2)cc1 (stereo unspecified) | . | . | - | . | - | -
C=CC(=O)Nc1ccc(Nc2nc(NC3CCC(N(C)C)CC3)nc3c2ncn3C(C)C)cc1 (stereo unspecified) | - | - | . | 86.5 | . | -
COc1cc(OC)c2c(-c3cccc(-c4ccc(CO)cc4)c3)cc(=O)oc2c1 | - | - | . | 77.2 | . | -
CCC1(c2ccccc2)NC(=O)N(CC#N)C1=O (stereo unspecified) | - | - | - | - | - | -
Cn1c(=O)c2cc(S(=O)(=O)N3CCN(CCO)CC3)ccc2n(C)c1=O | . | . | . | . | - | .
CC1(c2ccccc2)NC(=O)N(CC#N)C1=O (stereo unspecified) | - | - | 36 | - | - | -
N=c1c2c(n(Cc3ccc(Cl)cc3)c3c1CCC3)CCC2 | - | - | - | 64 | - | -
O=C(CSc1nnc2ccccn12)NNC(=O)c1ccc(Cl)cc1 | - | . | - | - | - | -
Cn1cccc1C(=O)N1CCN(S(=O)(=O)c2ccccc2F)CC1 | . | . | . | . | - | .
CCc1ccc(N2Cc3ccccc3C2)cc1 | 86 | - | - | - | - | -
Cc1ccc(-c2nnc(Cc3ccc([N+](=O)[O-])cc3)o2)cc1 | 94 | - | ? | - | - | -
Cc1cccc(N=N/C(=C\O)C(=O)c2cccs2)c1 | - | - | - | - | - | -
SMILES | MITF TRPM1 HTS | PfHsp90 set2 | Wnt act | TRPM1 prom inh | NSD2 inh | Glyco luc inh
O=C(Nc1cccc(F)c1)N1CCC(c2ccccc2)CC1 | - | - | - | - | - | -
CC(C)(C)c1ccc(-c2nc(-c3ccncc3)no2)cc1 | - | - | - | - | - | -
COc1cccc(OCC(=O)Nc2ccncc2)c1 | - | - | - | - | - | -
Nn1c(-c2ccc(F)cc2)nc2ccccc2c1=O | . | - | - | . | - | -
COc1ccc(NC(=O)c2cc(S(=O)(=O)N(C)C)ccc2N2CCCC2)cc1Cl | - | - | - | - | - | 36
Nc1nc2c(ncn2[C@@H]2O[C@H](C(=O)N[C@H](Cc3ccccc3)C(=O)NC3CCCCC3)[C@@H](O)[C@H]2O)c(=O)[nH]1 | . | . | - | . | . | .
CCOC(=O)C(CC1=CS(=O)(=O)c2ccc(Cl)cc21)(NC(C)=O)C(=O)OCC | . | . | - | . | - | -
CCOC(=O)C1CCN(C2=NC(=O)/C(=C/c3ccc(Cl)cc3)S2)CC1 | - | - | - | - | - | -
Cc1cc(NC(=O)CSc2nc3c(cc2C#N)CCC3)no1 | - | - | 34 | - | - | -
O=C(O)c1ccc(N/N=C/c2cccc3cccnc23)cc1 | - | - | 40.8 | - | - | -
Cc1ccc2nc(-c3cccc(Br)c3)c(Cc3cccc(Cl)c3)n2c1 | . | . | 36 | . | . | -
Cc1ccc2nc(Cl)c(/C=N/Nc3ccc(C(=O)O)cc3)cc2c1 | - | - | 43 | - | . | -
O=C(/C=C/c1ccccc1)NC(=S)NNC(=O)c1cnccn1 | . | 108.6 | - | - | - | -
Fc1ccc(/C=N/Nc2nccnc2Cl)cc1 | . | - | - | - | - | -
COC(=O)c1ccc(C(=O)OC)c(NC(=S)N2CCC(C)CC2)c1 | - | - | - | - | - | -
CC(=O)Nc1ccc(C(=O)COC(=O)C2CC2)c(F)c1 | 126 | . | 38 | - | - | -
COc1ccc2c(c1)[C@H]1[C@H](CO2)[C@H](c2ccccc2)[C@]2(C)C(=O)Nc3cc(C)ccc3C(=O)N12 | - | - | - | - | . | 51.2
COc1ccc(NS(=O)(=O)c2cn(C)c(=O)n(C)c2=O)cc1 | - | - | 42 | - | - | -
O=C(O)COc1ccc(C(=O)Cc2ccc3c(c2)OCCCO3)c(O)c1 | - | - | - | - | - | -
Fc1ccccc1-c1n[nH]c(=S)n1N=Cc1cccc(OCc2ccccc2)c1 | . | . | . | . | - | .
O=C(Nc1cccnc1)c1cc(-c2ccc(Br)cc2)on1 | . | - | 50 | . | . | -
CCOc1ccc(NC(=O)C(=S)NC2CCCCC2)cc1 | 136 | - | - | - | - | -
CC(O)CNc1nc2ccccc2n1CC(=O)NCCc1ccc(Cl)cc1 (stereo unspecified) | - | - | . | - | - | -
CCOC(=O)C1=C(c2ccccc2)ON(C)C1c1ccccc1 (stereo unspecified) | - | - | . | - | - | -
CCOCc1c(C(=O)OCC(=O)Nc2ccccc2C(N)=O)oc2ccccc12 | - | - | 38.5 | - | - | -
SMILES | MITF TRPM1 HTS | PfHsp90 set2 | Wnt act | TRPM1 prom inh | NSD2 inh | Glyco luc inh
COc1ccc(NC(=O)C(CC(=O)O)C(C)c2ccccc2)cc1 (stereo unspecified) | - | - | - | - | - | -
COc1cc(/C=N/NC(=O)CNC(=O)c2ccccc2)ccc1OC(=O)c1cccs1 | - | - | 33.3 | - | - | -
N#Cc1cc2c(nc1SCC(=O)O)CCCC2 | - | - | . | - | - | .
C[C@@]12C(=O)Nc3ccc(Cl)cc3C(=O)N1[C@H]1c3cc(Br)ccc3OC[C@@H]1[C@@H]2c1ccccc1 | - | - | - | - | . | -
COc1ccc(OC)c2c1sc(=NC(=O)c1ccco1)n2C | - | - | - | - | . | -
CCOC(=O)/C=C1/N(C)c2ccccc2C1(C)C | - | - | 41 | - | . | -
O=C(Nc1nnc(C23CC4CC(CC(C4)C2)C3)s1)c1ccco1 | - | - | 41! | - | - | -
COc1cc(NC(=O)C2CCCN(S(=O)(=O)c3ccccc3[N+](=O)[O-])C2)cc(OC)c1 (stereo unspecified) | . | . | . | . | - | .
